Consider nine compounds from PubChem BioAssay.

Assay [1] is described as follows: E. coli DRC41 culture turbidity changes, primary screen, E. coli filamentation inducer project, strain DRC41, OD650, 48 h (AID 1152).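 Also: E. coli MC1000 strain DRC41 lacking acrAB efflux pump and sulA.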 To be noted: E. coli DRC41 (acrAB sulA), higher = more signal, called active from +8 up or from −8 down.
A short description of assay [2]: small-molecule binders of probe aLefty1, primary screen, biochemical, small-molecule microarray, 635/667 nm fluorescence (AID 1153).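 Also: score merges spot fluorescence with signal-to-noise ratio from the scanned slide images.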 To be noted: higher = more signal.
The nature of assay [3]: PSAC antagonists in infected red cells, primary screen, cell-based, P. falciparum Indochina, OD700, 1 h (AID 1154). To be noted: P. falciparum Indochina infected RBC osmotic lysis, higher = more signal, called active from +8 up or from −8 down.
The nature of assay [4]: PSAC antagonists in infected red cells, primary screen, cell-based, P. falciparum Indochina, OD700, 2 h (AID 1155).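 Also: lysis reports solute entry through the parasite surface anion channel PSAC; channel blockers reduce lysis of infected cells.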 To be noted: P. falciparum Indochina infected erythrocytes, osmotic lysis OD700; higher = more signal, called active from +8 up or from −8 down.
Assay [5] in a line: osmotic lysis modulators in infected erythrocytes, primary screen, PSAC antagonist project, cell-based, P. falciparum Indochina, OD700, 3 h (AID 1156). To be noted: higher = more signal, called active from +8 up or from −8 down.
Assay [6] is described as follows: PSAC antagonists in infected red cells, primary screen, cell-based, P. falciparum Indochina, OD700, 18 h (AID 1157). To be noted: P. falciparum Indochina infected erythrocytes, osmotic lysis OD700, 18 h; higher = more signal, called active from +8 up or from −8 down.
Assay [7] can be described thus: modulators of S6 phosphorylation in cells, primary screen, cell-based, A549, cytoblot, luminescence, serum-stimulated (AID 1158).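 Also: serum-stimulated A549 lung adenocarcinoma cells; signal is phosphorylated S6 detected by cytoblot immunostaining with HRP secondary.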 To be noted: A549 phospho-S6 cytoblot, 5 h, higher = more signal.
The target in assay [8] is NADPH oxidase 2 (Homo sapiens) (UniProt P04839). Description: NOX2-dependent H2O2 signal modulators, primary screen, NOX inhibitor project, cell-based, HEK293-NOX2, PMA-stimulated, Amplex Red fluorescence (AID 1159). Also: test concentration not given here. To be noted: 45 min, higher = more signal, called active from +8 up or from −8 down.
Chain of NADPH oxidase 2 (Homo sapiens) (P04839 whole entry, looked up): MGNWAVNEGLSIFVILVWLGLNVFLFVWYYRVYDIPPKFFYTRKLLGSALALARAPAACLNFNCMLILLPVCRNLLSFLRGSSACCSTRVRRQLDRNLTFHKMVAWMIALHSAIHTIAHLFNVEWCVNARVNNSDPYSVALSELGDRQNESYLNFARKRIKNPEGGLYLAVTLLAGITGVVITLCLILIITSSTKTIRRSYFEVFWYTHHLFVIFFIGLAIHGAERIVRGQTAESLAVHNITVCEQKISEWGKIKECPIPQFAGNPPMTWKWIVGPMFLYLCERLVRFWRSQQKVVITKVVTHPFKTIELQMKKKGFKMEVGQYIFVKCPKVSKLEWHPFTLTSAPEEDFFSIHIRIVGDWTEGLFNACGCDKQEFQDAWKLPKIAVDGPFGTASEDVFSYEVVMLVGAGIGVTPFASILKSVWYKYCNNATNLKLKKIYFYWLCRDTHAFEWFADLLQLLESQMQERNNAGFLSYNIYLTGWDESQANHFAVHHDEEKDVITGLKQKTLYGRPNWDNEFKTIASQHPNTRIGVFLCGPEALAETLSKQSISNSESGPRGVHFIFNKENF
The target of assay [9] is NADPH oxidase 4 (Homo sapiens) (UniProt Q9NPH5). Description: NOX4-dependent H2O2 signal modulators, primary screen, NOX inhibitor project, cell-based, HEK293-NOX4, tetracycline-induced, Amplex Red fluorescence (AID 1160). To be noted: 45 min, higher = more signal, called active from +8 up or from −8 down.
Chain of NADPH oxidase 4 (Homo sapiens) (Q9NPH5 whole entry, looked up): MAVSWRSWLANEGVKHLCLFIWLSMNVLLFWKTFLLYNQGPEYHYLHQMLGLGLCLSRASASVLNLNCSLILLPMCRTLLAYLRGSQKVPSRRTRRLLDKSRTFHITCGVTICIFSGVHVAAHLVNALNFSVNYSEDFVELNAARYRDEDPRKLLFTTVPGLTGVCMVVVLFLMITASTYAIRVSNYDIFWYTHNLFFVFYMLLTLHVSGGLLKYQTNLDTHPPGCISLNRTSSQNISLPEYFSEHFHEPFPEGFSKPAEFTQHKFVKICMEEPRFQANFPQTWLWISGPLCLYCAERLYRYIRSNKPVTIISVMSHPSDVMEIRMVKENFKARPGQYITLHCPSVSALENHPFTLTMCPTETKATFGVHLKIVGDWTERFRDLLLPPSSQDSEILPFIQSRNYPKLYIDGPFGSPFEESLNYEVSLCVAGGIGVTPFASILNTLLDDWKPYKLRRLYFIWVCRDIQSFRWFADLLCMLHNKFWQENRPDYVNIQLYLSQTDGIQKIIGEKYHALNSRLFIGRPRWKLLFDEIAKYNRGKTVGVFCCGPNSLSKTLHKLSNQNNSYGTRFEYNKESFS
For assay [10], the target named is NADPH oxidase 5 (Homo sapiens) (UniProt Q96PH1). Description: NOX5-dependent H2O2 signal modulators, primary screen, NOX inhibitor project, cell-based, HEK293-NOX5, Amplex Red fluorescence (AID 1161). To be noted: HEK293-NOX5, ionomycin, 45 min, higher = more signal.
Chain of NADPH oxidase 5 (Homo sapiens) (Q96PH1 whole entry, looked up): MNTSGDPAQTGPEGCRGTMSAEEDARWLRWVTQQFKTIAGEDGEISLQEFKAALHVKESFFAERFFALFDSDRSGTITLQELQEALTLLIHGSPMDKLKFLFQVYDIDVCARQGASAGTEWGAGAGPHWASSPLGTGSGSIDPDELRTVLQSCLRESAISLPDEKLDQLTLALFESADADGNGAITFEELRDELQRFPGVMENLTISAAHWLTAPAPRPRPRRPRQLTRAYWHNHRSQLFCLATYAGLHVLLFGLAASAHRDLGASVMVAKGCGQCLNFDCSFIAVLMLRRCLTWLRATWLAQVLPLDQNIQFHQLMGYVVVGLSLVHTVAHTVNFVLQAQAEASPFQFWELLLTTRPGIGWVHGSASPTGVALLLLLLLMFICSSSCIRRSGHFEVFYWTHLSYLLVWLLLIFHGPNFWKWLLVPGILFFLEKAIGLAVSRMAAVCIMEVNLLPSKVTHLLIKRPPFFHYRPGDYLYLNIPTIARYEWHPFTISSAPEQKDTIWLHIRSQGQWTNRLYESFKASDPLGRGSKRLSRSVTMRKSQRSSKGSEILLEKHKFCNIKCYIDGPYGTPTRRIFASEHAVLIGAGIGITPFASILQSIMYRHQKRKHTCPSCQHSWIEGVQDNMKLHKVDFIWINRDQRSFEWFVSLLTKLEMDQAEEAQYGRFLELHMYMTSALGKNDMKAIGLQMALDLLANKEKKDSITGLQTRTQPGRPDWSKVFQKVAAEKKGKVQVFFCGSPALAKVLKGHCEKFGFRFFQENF
Assay [11] in a line: A549 cell viability effects, profiling panel, calcein-AM fluorescence, 48 h, basal (AID 1162). Also: test concentration not given here. To be noted: higher = more signal.
Assay [12] in a line: adipocyte viability effects, profiling panel, cell-based, 3T3-L1 adipocytes, calcein-AM fluorescence, 48 h, basal (AID 1163). Also: test concentration not given here. To be noted: 3T3-L1 adipocytes viability, higher = more signal.
A short description of assay [13]: HepG2 cell viability effects, profiling panel, calcein-AM fluorescence, 48 h, basal (AID 1164). Also: test concentration not given here. To be noted: higher = more signal.
A short description of assay [14]: MM1S cell viability effects, profiling panel, calcein-AM fluorescence, 48 h, basal (AID 1165).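 Also: viability of MM1S multiple myeloma cells under basal unstimulated conditions; test concentration not given here.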 To be noted: higher = more signal.
Assay [15] can be described thus: basal RPMI8226 viability, no added stimulus, profiling panel, cell-based, calcein-AM fluorescence, 48 h, PK04 Diversity Set (AID 1166).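 Also: cells grown under basal conditions without added stimulus; test concentration not given here.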 To be noted: RPMI8226 myeloma viability, higher = more signal.
The nature of assay [16]: basal HepG2 mitochondrial membrane potential changes, profiling panel, cell-based, JC-1 fluorescence, 24 h, 100 nL compound (AID 1167). Also: test concentration not given here. To be noted: higher = more signal.
A short description of assay [17]: basal 3T3-L1 adipocyte mitochondrial potential changes, profiling panel, cell-based, JC-1 fluorescence, 3T3-L1 adipocytes, 24 h, 100 nL compound (AID 1168). Also: test concentration not given here. To be noted: JC-1 mitochondrial fluorescence, higher = more signal, called active from +8 up or from −8 down.
Assay [18] is described as follows: basal RPMI8226 mitochondrial membrane potential changes, profiling panel, cell-based, JC-1 fluorescence, 24 h, 100 nL compound (AID 1169). Also: test concentration not given here. To be noted: RPMI8226 myeloma, JC-1 mitochondrial potential fluorescence, higher = more signal.
A short description of assay [19]: basal MM1S mitochondrial membrane potential changes, profiling panel, cell-based, JC-1 fluorescence, 24 h, 100 nL compound (AID 1170). Also: test concentration not given here. To be noted: higher = more signal.
A short description of assay [20]: A549 lung cancer cell viability effects, profiling panel, resazurin fluorescence, 24 h, PK04 Diversity Set (AID 1171). Also: test concentration not given here. To be noted: higher = more signal, called active from +8 up or from −8 down.

Calls of active or inactive are those of the source.

With `COC(=O)[C@@]1(Cc2ccccc2)[C@H]2c3cc(C(=O)N(C)C)n(Cc4ccccc4)c3C[C@H]2CN1C(=O)c1ccccc1`, the z-score was -1.39 (inactive) in assay [1]; 1.54 (inactive) in assay [3]; 0.488 (inactive) in [4]; 0.775 (inactive) in assay [5]; 0.667 (inactive) in assay [6]; -0.608 in [7]. Further, the z-score is 0.543 (inactive) in assay [8]; -0.0416 (inactive) in [9]; -0.0705 in [10]; -1.19 in assay [11]; -0.93 in assay [12]; -0.775 in assay [13]. Also, the z-score in [14] was -0.143; in [15], -0.747; in assay [16] it was 1.14; in assay [17], -0.655 (inactive); in assay [18] it was 0.599; in assay [19], -1.06. Also, the z-score in assay [20] is -0.407 (inactive). In addition, the composite z-score in [2] came to 0.177.

For `Cc1ccc(S[C@]2(C(=O)NCCN3CCOCC3)CC(=O)N(C3CCCCC3)[C@@H]2c2ccc(CO)cc2)cc1`, the z-score is -0.288 (inactive) in [1]; 1.47 (inactive) in assay [3]; 0.502 (inactive) in [4]; 0.512 (inactive) in assay [5]; 0.377 (inactive) in assay [6]; -0.667 in assay [7]. In addition, the z-score in [8] was 0.444 (inactive); in assay [9], 1 (inactive); in [10], 0.923; in assay [11], 2.25; in [12], 0.486; in [13], 0.555. The z-score in assay [14] was 0.309; in [15], -0.65; in assay [16], -0.0786; in assay [17], -0.281 (inactive); in assay [18], 0.698; in assay [19], 0.485. For the same compound, the z-score in assay [20] was 1.51 (inactive). The composite z-score in assay [2] worked out at 0.136.

Regarding `C=CCN1C(=O)[C@@]2(O[C@@H](CCO)[C@H]([Si](C)(C)c3ccc(OC)cc3)[C@H]2C)c2cc(NC(C)=O)ccc21`, the z-score in [1] was -0.149 (inactive); in assay [3], 23.7 (active); in [4] it was 8.14 (active); in assay [5], 0.502 (inactive); in assay [6], 1.26 (inactive); in assay [7], 0.0792. The z-score in assay [8] is -1.07 (inactive); in [9], -0.0526 (inactive); in [10] it was -0.391; in assay [11], 0.103; in [12], -0.213; in assay [13], -0.411. The z-score in assay [14] is -1.36; in assay [15] it was -1.56; in assay [16], -0.96; in assay [17], -0.296 (inactive); in assay [18] it was -0.484; in assay [19], -0.722. Besides, the z-score in assay [20] is -1.17 (inactive). For the same compound, the composite z-score in assay [2] amounted to 0.0429.

For `C[N+](C)(C)CCCCNC(=O)[C@H]1C[C@H]2C(=O)N3CCC[C@H]3C(=O)N2[C@H]1c1ccc(O)cc1`, the z-score is -0.314 (inactive) in assay [1]; 0.542 (inactive) in assay [3]; 0.196 (inactive) in assay [4]; -1.66 (inactive) in assay [5]; 0.0068 (inactive) in assay [6]; -0.0429 in assay [7]. Also, the z-score in assay [8] is -2.45 (inactive); in [9] it was -0.739 (inactive); in assay [10], -1.42; in [11] it was -0.814; in assay [12], 0.0179; in assay [13], -0.674. For the same compound, the z-score in assay [14] is -0.642; in [15] it was -0.772; in assay [16], -1.1; in [17], -1.5 (inactive); in assay [18], 0.0553; in [19], -0.38. In addition, the z-score in [20] is 0.0558 (inactive). Besides, in assay [2], the composite z-score was -0.0141.

For `CCN(CC)c1ccc(N2CC=CC34O[C@@H]5/C=C\CCC(C)OC(=O)C5[C@H]3C(=O)N(CCCCCCO)[C@@H]4C2=O)cc1` (stereo not given in full), the z-score in [1] was 0.699 (inactive); in assay [3], -0.37 (inactive); in assay [4] it was 0.0486 (inactive); in assay [5], -0.383 (inactive); in [6], 0.33 (inactive); in assay [7], 1.35. Further, the z-score in assay [8] was -0.315 (inactive); in [9], -0.0195 (inactive); in assay [10], 0.813; in assay [11], 1.21; in [12], -1.09; in assay [13], 0.674. Further, the z-score was 1.57 in [14]; 0.153 in [15]; 1.25 in [16]; -1.02 (inactive) in assay [17]; 0.0282 in assay [18]; 0.846 in [19]. In addition, in assay [20], the z-score is 0.606 (inactive). Besides, in [2], the composite z-score was -0.464.

With `COc1ccc([Si](C)(C)[C@@H]2[C@@H](CCO)O[C@]3(C(=O)N(Cc4ccccc4)c4ccc(N(C=O)c5ccccc5)cc43)[C@H]2C)cc1`, the z-score was 0.601 (inactive) in [1]; 2.8 (inactive) in assay [3]; 2.37 (inactive) in assay [4]; 1.09 (inactive) in [5]; 1.87 (inactive) in assay [6]; 0.418 in assay [7]. Further, the z-score in [8] is 0.337 (inactive); in assay [9] it was 1.06 (inactive); in [10], 2.49; in assay [11], -0.77; in [12] it was -0.895; in assay [13], -1.13. Further, the z-score in assay [14] is -1.54; in [15] it was -3.38; in assay [16] it was 0.00444; in assay [17], -0.435 (inactive); in assay [18], -0.858; in assay [19] it was -1.56. In addition, in assay [20], the z-score was -2.31 (inactive). Also, in [2], the composite z-score is 0.0355.

For `[N-]=[N+]=Nc1ccccc1[C@H]1OC(c2ccc(OCCCO)cc2)=N[C@@]1(CCS(=O)(=O)c1ccccc1)C(=O)N1CCOCC1`, the z-score in [1] was 0.399 (inactive); in [3] it was 31 (active); in assay [4] it was 23.6 (active); in [5], 1.88 (inactive); in assay [6] it was 4.6 (inactive); in [7] it was 0.211. The z-score is 0.404 (inactive) in [8]; 1.56 (inactive) in assay [9]; 1.36 in assay [10]; 0.412 in assay [11]; -0.0376 in [12]; 0.402 in [13]. In addition, the z-score in assay [14] is -0.655; in assay [15], -0.184; in assay [16], -1.34; in assay [17], -0.392 (inactive); in assay [18], -0.666; in assay [19] it was -1.47. Moreover, the z-score in [20] was -0.913 (inactive). Further, the composite z-score in assay [2] is 1.48.

For the compound `O=c1cccc(-c2ccccc2)o1`, the z-score in assay [1] is -0.766 (inactive); in assay [3] it was 3.18 (inactive); in assay [4], 0.578 (inactive); in assay [5], -0.891 (inactive); in [6], 0.611 (inactive); in assay [7] it was -0.548. The z-score was 0.227 (inactive) in assay [8]; -1.81 (inactive) in assay [9]; -0.322 in assay [10]; -1.18 in assay [11]; 0.0455 in [12]; -0.738 in assay [13]. Further, the z-score in assay [14] was -1.11; in assay [15] it was -0.664; in assay [16], -1.05; in [17] it was 0.221 (inactive); in assay [18], 0.826; in assay [19] it was -0.435. Besides, in assay [20], the z-score is 0.299 (inactive). In assay [2], this compound showed a composite z-score of -0.0099.

As to `O=C(CS)NCCCCCNC(=O)[C@H]1C[C@H]2C(=O)N[C@@H](Cc3ccccc3)C(=O)N2[C@H]1c1cccc(OCCO)c1`, the z-score in assay [1] is 1.77 (inactive); in assay [3], 3.03 (inactive); in assay [4] it was 0.724 (inactive); in [5] it was -2 (inactive); in assay [6], 0.425 (inactive); in assay [7] it was 0.9. Also, the z-score in [8] is 1.69 (inactive); in [9], 1.34 (inactive); in assay [10], 0.687; in assay [11] it was 0.917; in assay [12] it was -0.0063; in assay [13], 0.585. For the same compound, the z-score in [14] is 0.898; in [15] it was -0.156; in assay [16], 1.3; in [17], -0.0668 (inactive); in assay [18] it was -0.736; in assay [19] it was -0.256. In assay [20], the z-score is 0.363 (inactive). The composite z-score in assay [2] came to 0.373.
